# Reference: PubChem BioAssay
# A number with no mark means an inactive call. The rule behind the calls is not given here.
# Target: Pantothenate synthetase (Mycobacterium tuberculosis (strain ATCC 25618 / H37Rv)) (UniProt P9WIL5)
# Experiment: Coupled enzyme confirmation of inhibitors against recombinant Mtb PanC (AID 375);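 note: 0% = full reaction with vehicle and 100% = no enzyme background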
# Details: coupled enzyme assay; at 10 µM, stronger effect = higher value
# Sequence of Pantothenate synthetase (Mycobacterium tuberculosis (strain ATCC 25618 / H37Rv)) (P9WIL5 whole entry, looked up): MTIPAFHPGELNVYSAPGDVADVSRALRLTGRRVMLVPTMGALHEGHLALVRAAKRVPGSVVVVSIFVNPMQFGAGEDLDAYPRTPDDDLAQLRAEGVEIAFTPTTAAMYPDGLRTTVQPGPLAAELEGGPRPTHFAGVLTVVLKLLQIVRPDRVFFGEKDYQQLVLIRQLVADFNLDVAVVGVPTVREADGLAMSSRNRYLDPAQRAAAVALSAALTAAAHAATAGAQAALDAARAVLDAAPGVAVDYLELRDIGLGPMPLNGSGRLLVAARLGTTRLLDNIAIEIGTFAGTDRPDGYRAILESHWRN
row,Structure (SMILES),inhibition [%]
1,CN1CCCc2cc(C#N)c(=O)[nH]c21,5
2,COc1cccc2cc(C(=O)N3CCN(c4ccc(C)cc4C)CC3)c(=O)oc12,0
3,Cc1ccc2c(c1C)NC(C(=O)O)C1CC=CC21 (configuration not stated),0
4,CC(C)OP(=O)(c1ccc(N(C)C)cc1)C(O)c1ccccc1F (configuration not stated),0
5,CC(C[N+](C)(C)C)OC(N)=O (configuration not stated),0
6,CCOc1ccc(-c2c(C#N)c(N)nc3c2c(=O)n(C)c(=O)n3C)cc1OC,6
7,Cc1c(C(=O)OCC(C)C)[nH]c2c1C(=O)CC(c1ccco1)C2 (configuration not stated),1
8,CCCCn1c(SCC(=O)OCC)nc2c1c(=O)[nH]c(=O)n2C,2
9,O=C1CN(C(=O)COC(=O)C23CC4CC(CC(O)(C4)C2)C3)c2ccccc2N1,19
10,CC(=O)O[C@]1(C(C)=O)CC[C@H]2[C@@H]3C=C(Cl)C4=CC(=O)CC[C@]4(C)[C@H]3CC[C@@]21C,0
11,Cn1c(SC/C=C/c2ccccc2)nnc1-c1cnccn1,1
12,O=S(=O)(Nc1nc2ccccc2nc1NCc1ccco1)c1cccs1,2
13,Cn1c(=O)c2c(ncn2CC(O)CO)n(C)c1=O (configuration not stated),0
14,O=C(CN1CCN(c2ncccn2)CC1)Nc1ccccc1-n1cccc1,0
15,O=C(C1CCN(S(=O)(=O)c2ccc(-n3cnnn3)cc2)CC1)N1CCN(c2ccccc2)CC1,11
16,Nc1nnc(SCC(=O)N2CCN(c3ccccc3)CC2)n1-c1ccccc1,7
17,CC(=O)N1CCN(S(=O)(=O)c2ccc(S(=O)(=O)NC3CC3)cc2)CC1,3
